Screening data deposited in PubChem BioAssay by National Center for Advancing Translational Sciences (NCATS).
An excerpt weighted towards active compounds, which were near 2.2% of everything screened.
IDH1 R132H inh – inhibitors of human mutant IDH1 R132H. 390,000 compounds, 0.093% hits. IDH1-R132H enzyme, NADPH consumption, diaphorase/resazurin fluorescence. O75874. Potency, µM (top dose mostly 76.6 µM), for inactives: at the highest dose activity change, negative = inhibition, most hits filed as inhibitors. AID 602179; also: potency is read from the fitted curve at half-maximal effect; % is scaled to controls: 0 for no effect and ±100 for the full control effect; nearly all actives have a fitted effect of over 65% in size
Target sequence (O75874 whole entry R132H, stated change not applied): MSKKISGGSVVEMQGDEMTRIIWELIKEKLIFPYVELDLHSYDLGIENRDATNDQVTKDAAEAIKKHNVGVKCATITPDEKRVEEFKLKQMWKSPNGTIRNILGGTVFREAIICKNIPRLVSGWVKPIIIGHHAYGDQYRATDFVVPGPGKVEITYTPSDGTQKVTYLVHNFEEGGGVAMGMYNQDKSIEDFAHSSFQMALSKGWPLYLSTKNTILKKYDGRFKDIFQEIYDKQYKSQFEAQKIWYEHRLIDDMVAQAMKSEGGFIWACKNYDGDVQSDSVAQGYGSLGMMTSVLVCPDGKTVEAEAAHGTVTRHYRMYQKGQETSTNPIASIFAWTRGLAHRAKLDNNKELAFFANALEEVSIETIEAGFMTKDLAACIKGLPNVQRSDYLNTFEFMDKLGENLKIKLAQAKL
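IDH1-R132H (0.5 ug/mL dispensed) in pH 7.5 Tris buffer was preincubated 30 min with compound, then given a substrate mix of 0.016 mM NADPH and 2 mM alpha-KG for 80 min at room temperature; remaining NADPH was read by diaphorase/resazurin fluorescence.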
TrxR1 substrate – is turned over as a substrate by rat TrxR1; O89049; 390,000 compounds, 0.01% hits; AID 588456; purified TrxR1 substrate turnover, NADPH consumption readout; Potency, µM (titrated, usually from 114 µM), inactives show at the highest dose activity change, negative = substrate turnover; also: potency is read from the fitted curve at half-maximal effect; % is scaled to controls: 0 for no effect and ±100 for the full control effect; nearly all actives have a fitted effect of over 50% in size
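Rat TrxR1, dispensed at 90 nM, was prereduced with 400 uM NADPH (final) for 5 min at ~22 deg C, then incubated with compound 15 min before 400 uM selenite. A first-read NADPH fluorescence drop versus no-compound background flagged substrates.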
IL-2 act – activators of IL-2. AID 652025. 360,000 compounds, 0.065% hits. activation, % (series mostly up to about 46 µM). IL-2 activation reporter assay, cell-based qHTS; stimulated with anti-CD3/CD4/CD28 beads; in transgenic mouse T cells; in the data active = activation above about 50%; inconclusive = mostly about 30% to 49%; also: 0% is about no effect
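EGFP and DsRed fluorescence is measured by plate cytometry in unstimulated transgenic mouse T cells exposed to compound for 60 minutes, then stimulated 18 hours at 37 degrees C with anti-CD3/anti-CD4 beads plus anti-CD28.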
rTrxR1 inhibitor – rat TrxR1 inhibition; recombinant rTrxR1, NADPH fluorescence consumption, selenite substrate; O89049; Potency, µM (series often up to 114 µM), without a hit: at the highest dose activity change, negative = inhibition, hits mostly inhibitors; AID 588453; 390,000 compounds, 1% hits; also: potency is read from the fitted curve at half-maximal effect; % is scaled to controls: 0 for no effect and ±100 for the full control effect; nearly all actives have a fitted effect of over 65% in size
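Rat TrxR1 (90 nM in the dispensed reagent) was pre-reduced with 400 uM NADPH for 5 min at room temperature, then incubated with compound for 15 min. After 400 uM selenite was added, NADPH fluorescence (Ex 340/Em 450 nm) was followed for 8 min.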
BRCA1 expr up – activators of BRCA1 expression; MCF7-BRCA1-FFLuc reporter, luminescence, 48 h; response scale: scaled: vehicle 0%, 10 µM genistein 100%; Potency, µM (series often up to 46.1 µM), for the others: at the highest dose activation, usual class: activators; 380,000 compounds, 1.1% hits; also: potency is read from the fitted curve at half-maximal effect; nearly all actives have a fitted effect of over 80% in size
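MCF7-BRCA1-FFLuc, 2000 cells/well; 2 h attach, 37 °C/5% CO2; compound 48 h; luciferase substrate 15 min; luminescence end-point. Norm. to genistein 10 microM max activation and DMSO; concentration-response curves fitted.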
Giardia kill – Giardia lamblia killing | activity change, % at 7.66 µM, hits read low | 340,000 compounds, 0.15% hits | AID 540267 | Giardia lamblia trophozoite viability; in the data active = activity change below about -80%; inconclusive = between about -30% and that limit;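 also: parasites exposed to compound for two days anaerobically before the ATP read; % is scaled to controls: 0 for no effect and ±100 for the full control effect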
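Giardia trophozoites, 100 cells per well, were exposed to compounds for 48 hrs at 37 deg C under anaerobic conditions; viability was then read as ATP content by bioluminescence after 15-30 min at room temperature.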
Numbers without * were called inactive; ? = inconclusive; · = no result shown; ! = a repeat was not active; [ ] = another dose, or the depositor's remark. Unless noted, calls follow the shape of the dose curve; as a rule, active = well fitted curve in the direction sought with a large enough effect; inconclusive = small, poorly fitted or top-dose-only effect, or another doubt; inactive = no such curve, though single readings can be large; an effect the other way counts as inactive or inconclusive.

SMILES	IDH1 R132H inh	TrxR1 substrate	IL-2 act	rTrxR1 inhibitor	BRCA1 expr up	Giardia kill
CCOc1ccc(OCCn2nnc3ccccc3c2=O)cc1	5.8%	-14.5%[57.1 µM]	-3.1	9.7%[57.1 µM]	1µM*	3.8
COc1ccc(NC(=O)c2c(C)oc3ccc(O)c(CN4CCN(C)CC4)c23)cc1Cl	-2.3%	-3.4%	·	10.8%	·	·
CC(C)CCNC(=O)c1cnn2c(C(F)(F)F)cc(-c3ccco3)nc12	7.2%	12.5%	-2.1	7.08µM*	-36.3%	0.2
CSc1cccc(NC(=O)Nc2ccc(Cl)cc2)c1	12.2%	-4.3%[57.1 µM]	0.2	5.5%[57.1 µM]	7.94µM*	-3.5
CN(C)c1ccc(CNC(=O)CN2C(=O)CCn3nc(-c4cn(C)c5ccccc45)cc32)cc1	-6.2%	-2.3%[57.1 µM]	·	14.2%[57.1 µM]	·	·
Cc1nc(SCC(=O)c2ccccc2)c(C#N)c(-c2ccco2)c1C(=O)NCc1ccco1	3.5%	15.2%	0.8	50.1µM*	-38.6%	4.3
COc1cc(C(=O)O/N=C2\C=CC(=O)C(C)=C2)cc(OC)c1OC	10.9%	-3.2%	1.9	2.82µM*	-18.5%	1.4
COc1ccc(-c2csc(NC(=O)c3ccccc3F)c2C(=O)O)cc1	28.1%	-8.3%	-0.8	-7.8%	6.31µM*	-6.2
CCCCC(CC)C(=O)Nc1ncc([N+](=O)[O-])s1 (stereo not given)	0.0%	-0.4%[57.1 µM]	-0.9	-7.2%[57.1 µM]	-85.3%	-91.3*
Cc1ccccc1-c1nc(CS(=O)(=O)CC(=O)NCCCN2CCCC2=O)c(C)o1	1.7%	8.9%[57.1 µM]	0.3	25.1µM*	0.0%	1.3
O=C(CSc1ncccn1)NCc1ccc(Cl)cc1	0.9%	6.2%	3.7	4.6%	?	6.4
CC1=C(C(=O)Nc2ccccc2C)C(c2cccs2)n2nc(SCc3ccccc3)nc2N1 (stereo not given)	14.6%	-2.4%	·	10.3%	0.0%	·
COCCn1c(SCC(=O)c2ccc3c(c2)OCCO3)nnc1C(C)C	1.2%	-2.5%	-1.6	-11.5%	30.8%	-21.5
Cc1ccc(N2CC(NC(=O)Cc3cccs3)CC2=O)cc1C (stereo not given)	12.5%	4.1%[57.1 µM]	·	17.7%[57.1 µM]	·	·
O=C(CCn1cnc2onc(-c3ccc(F)cc3)c2c1=O)N1CCN(c2cccc(Cl)c2)CC1	-13.3%	-9.7%	·	17.4%	·	·
Fc1ccccc1-c1nc2ccccc2[nH]1	8.6%	30.3%	-0.1	12.4%	3.98µM*	7.1
COc1cccc(Cn2c(-c3nonc3NC(C)=O)nc3ccccc32)c1	-11.8%	27.7%	·	10.5%	·	·
O=C(Nc1nccs1)c1ccc2c(c1)OCO2	-0.7%	5.0%	6.2	16.0%	8.91µM*	5.6
Cn1cccc1-c1nc2ccc(NC(=O)c3cccs3)cc2[nH]1	2.8%	-7.5%	-0.5	-22.3%	?	11.0
CCN(CC)c1ccc(/C=C/c2ccccn2)cc1	·	-29.5%	·	?	·	·
C/C(=N\NC(=O)c1nn(C)c(C)c1Br)c1ccc(NC(=O)C2CCCC2)cc1	-3.1%	8.8%	-1.2	11.8%	5.01µM*	5.6
Cc1ccc(-c2nnn(CC(=O)O)n2)cc1	7.4%	-1.7%	-2.9	-1.1%	-14.4%	0.7
O=c1oc2cc(O)ccc2cc1-c1nc2c(s1)CCc1ccccc1-2	8.1%	29.6%	50.3*	-16.8%	-18.9%	11.9
COc1cc(C(=O)ON=C2C=C(C)C(=O)C(C)=C2)cc(OC)c1OC	5.3%	-3.9%	-0.2	-20.8%	-15.1%	-7.0
O=C(C1COc2ccccc2O1)N1CCN(c2ccc(F)cc2)CC1 (stereo not given)	-2.4%	5.3%	2.6	9.1%	3.7%	10.9
SMILES	IDH1 R132H inh	TrxR1 substrate	IL-2 act	rTrxR1 inhibitor	BRCA1 expr up	Giardia kill
C=C1C(=O)OC2C1CCC(C)=C1C(=O)C3OC3(C)C12 (stereo not given)	-1.4%	7.4%	-0.6	8.91µM*	-87.0%	9.6
Cc1nn2c(=O)cc(COC(=O)c3ccccc3NC(=O)C3CCCCC3)nc2s1	11.3%	0.5%[57.1 µM]	·	6.6%[57.1 µM]	·	·
COc1ccc(C(=O)Nc2ccc(SC(F)F)cc2)cc1	6.4%	0.1%	-0.1	14.1%	1.26µM*	-11.5
Cc1ccc2nc(SCc3nc4ccccc4c(=O)[nH]3)[nH]c2c1	11.8%	1.9%[57.1 µM]	0.5	15.3%[57.1 µM]	3.98µM*	-0.3
Cc1ccc(CNC(=O)c2c(-c3ccccc3Cl)noc2C)o1	-16.6%	2.7%[57.1 µM]	·	-2.2%[57.1 µM]	·	·
Nc1[nH]ncc1N=Nc1ccc(Cl)cc1	1.1%	-2.7%	-1.5	12.7%	11.2µM*	2.1
Cc1ccc(N2C(=O)c3[nH]nc(-c4ccc(Cl)cc4)c3C2c2ccc(F)cc2)cc1 (stereo not given)	-20.2%	4.3%	·	35.6%	-75.0%	·
Cc1occc1C(=O)NCc1ccc2c(c1)OCO2	2.5%	-3.8%	-0.1	-7.5%	2.1%	-25.4
COc1ccccc1NC(=O)c1ccc2oc(=O)c(S(=O)(=O)c3ccccc3)cc2c1	0.0%	6.4%	·	16.2%	·	·
NS(=O)(=O)c1ccc(CNC(=O)/C=C/c2cccc(Cl)c2)cc1	6.6%	-0.7%	-0.4	0.8%	5.3%	1.0
O=C(c1ccc(-c2ccccc2Cl)o1)N1CCCC(C(F)(F)F)C1 (stereo not given)	7.1%	-6.9%	0.1	20.3%	12.6µM*	-5.1
COc1cccc2sc(N3CCN(C(=O)c4ccc([N+](=O)[O-])o4)CC3)nc12	7.1%	-14.8%	1.2	?	-84.7%	-86.9*
O=C(/C=C/C=C/c1ccc2c(c1)OCO2)N1CCCCC1	-4.1%	2.2%	1.3	-24.6%	8.91µM*	-9.6
CCN(CC)c1ccc(NC(=O)c2cnn(-c3ccccc3)c2-n2cccc2)c(C)c1	7.6%	10.4%	·	2.3%	·	·
CC=C1COC(C(=O)NCCOCCO)(C(F)(F)F)C=C1C=C(C)C (stereo not given)	·	5.3%	·	3.55µM*	·	?
C/C=C1\COC(C(=O)NCCOCCO)(C(F)(F)F)C=C1C=C1CCCCC1 (stereo not given)	·	5.0%	·	1.58µM*	·	14.8
Cc1ccsc1/C=N\NC(=O)c1cc(C(C)(C)C)[nH]n1	5.1%	3.1%[57.1 µM]	1.3	2.9%[57.1 µM]	5.01µM*	6.7
Cc1ccc(NC(=O)c2oc3ccc(S(=O)(=O)N4CCC5(CC4)OCCO5)cc3c2C)c(C)c1	-14.9%	2.2%[57.1 µM]	·	17.0%[57.1 µM]	·	·
COc1ccc([C@H]2Cc3cc(O)cc(O)c3C(=O)O2)cc1O	0.8%	3.3%	0.9	11.5%	10µM*	6.4
Cc1ccc(/C=C/C(=O)NCc2cccs2)c(C)c1	10.9%	4.4%	-1.7	20.0%	10µM*	0.5
CCOc1ccc(NC(=O)c2ccc3c(c2)nnn3C2CCCC2)cc1	-5.3%	-0.2%[57.1 µM]	·	5.6%[57.1 µM]	0.0%	·
Cc1c(Cl)cccc1NS(=O)(=O)c1ccc2[nH]cc(C(=O)NC3CCCC3)c(=O)c2c1	-23.8%	-14.9%	·	-25.7%	·	·
